Data: the supplement of paper PMC10849652
About 8,800 targets were measured; listed, in parts, are those with a hit and a random draw of the rest. About 0.5% of all pairs of compound and target were hits. A number with no mark means an inactive call.

Tests used:
Experiment in all cases: log2 fold change, soluble protein after heating vs DMSO (PISA); higher = thermal stabilisation; K562 lysate, 10 uM; active = over 0.2 and 3.5 SD of the protein, either way, in both replicates (recomputed)
[1] = compound: Cn1cc(CNCC2CCN(c3ncc(C(=O)NO)cn3)CC2)c2ccccc21 [quisinostat]
How it was run: (§1)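 Soluble protein was defined as the supernatant remaining after 21,000xg for 90 min, following pooling of heated aliquots and adjustment to 0.5% NP-40 at 4°C. Before that, crude K562 extract at 1 mg/mL protein in PBS pH 7.4 with 1 mM MgCl2 was treated with 10 μM compound for 30 min and heated for 3 min across 48°C-58°C. Quantification used TMTpro 16plex LC-MS/MS with channel sums equalised, and values are log-two fold changes in thermal stability relative to solvent controls from duplicates.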

[2] = compound: NC(=O)Nc1cc(-c2cccc(F)c2)sc1C(=O)N[C@H]1CCCNC1
How it was run: as §1

[3] = compound: NC1(c2ccc(-c3nc4ccn5c(=O)[nH]nc5c4cc3-c3ccccc3)cc2)CCC1
How it was run: as §1

[4] = compound: NCC(=O)Nc1ccc(-n2nc(C(F)(F)F)cc2-c2ccc3c(ccc4ccccc43)c2)cc1
How it was run: as §1

[5] = compound: O=C(CCCCCCC(=O)Nc1ccccc1)NO [vorinostat]
How it was run: as §1

[6] = compound: O=C(O)c1ccc2c(c1)nc(Nc1cccc(Cl)c1)c1ccncc12 [silmitasertib]
How it was run: as §1

[7] = compound: O=C1NC(=O)C(c2cnc3ccccn23)=C1c1cn2c3c(cc(F)cc13)CN(C(=O)N1CCCCC1)CC2
How it was run: as §1

[8] = compound: c1cn2cc(-c3ccc4cn[nH]c4c3)nc(Nc3ccc(N4CCOCC4)cc3)c2n1 [entospletinib]
How it was run: as §1

[9] = compound: Cn1cc(-c2ccc3c(c2)CCN3C(=O)Cc2cccc(C(F)(F)F)c2)c2c(N)ncnc21
How it was run: as §1

[10] = compound: Cc1cn(-c2cc(NC(=O)c3ccc(C)c(Nc4nccc(-c5cccnc5)n4)c3)cc(C(F)(F)F)c2)cn1 [nilotinib]
How it was run: as §1

[11] = compound: Cc1nc(Nc2n[nH]c3c2CN(C(=O)N[C@H](CN(C)C)c2ccccc2)C3(C)C)c2sccc2n1
How it was run: as §1

[12] = compound: Cc1ncc(-c2ccnc(Nc3ccc(S(C)(=O)=O)cc3)n2)n1C(C)C
How it was run: as §1

[13] = compound: Cn1cncc1[C@@](N)(c1ccc(Cl)cc1)c1ccc2c(c1)c(-c1cccc(Cl)c1)cc(=O)n2C [tipifarnib]
How it was run: as §1

[14] = compound: NC(=O)c1cnc(N[C@@H]2CCCC[C@@H]2N)nc1Nc1cccc(-n2nccn2)c1
How it was run: as §1

[15] = compound: Cc1nc(Nc2ncc(C(=O)Nc3c(C)cccc3Cl)s2)cc(N2CCN(CCO)CC2)n1 [dasatinib]
How it was run: as §1

UniProt Q9UGU0, sequence (Q9UGU0 whole entry, looked up): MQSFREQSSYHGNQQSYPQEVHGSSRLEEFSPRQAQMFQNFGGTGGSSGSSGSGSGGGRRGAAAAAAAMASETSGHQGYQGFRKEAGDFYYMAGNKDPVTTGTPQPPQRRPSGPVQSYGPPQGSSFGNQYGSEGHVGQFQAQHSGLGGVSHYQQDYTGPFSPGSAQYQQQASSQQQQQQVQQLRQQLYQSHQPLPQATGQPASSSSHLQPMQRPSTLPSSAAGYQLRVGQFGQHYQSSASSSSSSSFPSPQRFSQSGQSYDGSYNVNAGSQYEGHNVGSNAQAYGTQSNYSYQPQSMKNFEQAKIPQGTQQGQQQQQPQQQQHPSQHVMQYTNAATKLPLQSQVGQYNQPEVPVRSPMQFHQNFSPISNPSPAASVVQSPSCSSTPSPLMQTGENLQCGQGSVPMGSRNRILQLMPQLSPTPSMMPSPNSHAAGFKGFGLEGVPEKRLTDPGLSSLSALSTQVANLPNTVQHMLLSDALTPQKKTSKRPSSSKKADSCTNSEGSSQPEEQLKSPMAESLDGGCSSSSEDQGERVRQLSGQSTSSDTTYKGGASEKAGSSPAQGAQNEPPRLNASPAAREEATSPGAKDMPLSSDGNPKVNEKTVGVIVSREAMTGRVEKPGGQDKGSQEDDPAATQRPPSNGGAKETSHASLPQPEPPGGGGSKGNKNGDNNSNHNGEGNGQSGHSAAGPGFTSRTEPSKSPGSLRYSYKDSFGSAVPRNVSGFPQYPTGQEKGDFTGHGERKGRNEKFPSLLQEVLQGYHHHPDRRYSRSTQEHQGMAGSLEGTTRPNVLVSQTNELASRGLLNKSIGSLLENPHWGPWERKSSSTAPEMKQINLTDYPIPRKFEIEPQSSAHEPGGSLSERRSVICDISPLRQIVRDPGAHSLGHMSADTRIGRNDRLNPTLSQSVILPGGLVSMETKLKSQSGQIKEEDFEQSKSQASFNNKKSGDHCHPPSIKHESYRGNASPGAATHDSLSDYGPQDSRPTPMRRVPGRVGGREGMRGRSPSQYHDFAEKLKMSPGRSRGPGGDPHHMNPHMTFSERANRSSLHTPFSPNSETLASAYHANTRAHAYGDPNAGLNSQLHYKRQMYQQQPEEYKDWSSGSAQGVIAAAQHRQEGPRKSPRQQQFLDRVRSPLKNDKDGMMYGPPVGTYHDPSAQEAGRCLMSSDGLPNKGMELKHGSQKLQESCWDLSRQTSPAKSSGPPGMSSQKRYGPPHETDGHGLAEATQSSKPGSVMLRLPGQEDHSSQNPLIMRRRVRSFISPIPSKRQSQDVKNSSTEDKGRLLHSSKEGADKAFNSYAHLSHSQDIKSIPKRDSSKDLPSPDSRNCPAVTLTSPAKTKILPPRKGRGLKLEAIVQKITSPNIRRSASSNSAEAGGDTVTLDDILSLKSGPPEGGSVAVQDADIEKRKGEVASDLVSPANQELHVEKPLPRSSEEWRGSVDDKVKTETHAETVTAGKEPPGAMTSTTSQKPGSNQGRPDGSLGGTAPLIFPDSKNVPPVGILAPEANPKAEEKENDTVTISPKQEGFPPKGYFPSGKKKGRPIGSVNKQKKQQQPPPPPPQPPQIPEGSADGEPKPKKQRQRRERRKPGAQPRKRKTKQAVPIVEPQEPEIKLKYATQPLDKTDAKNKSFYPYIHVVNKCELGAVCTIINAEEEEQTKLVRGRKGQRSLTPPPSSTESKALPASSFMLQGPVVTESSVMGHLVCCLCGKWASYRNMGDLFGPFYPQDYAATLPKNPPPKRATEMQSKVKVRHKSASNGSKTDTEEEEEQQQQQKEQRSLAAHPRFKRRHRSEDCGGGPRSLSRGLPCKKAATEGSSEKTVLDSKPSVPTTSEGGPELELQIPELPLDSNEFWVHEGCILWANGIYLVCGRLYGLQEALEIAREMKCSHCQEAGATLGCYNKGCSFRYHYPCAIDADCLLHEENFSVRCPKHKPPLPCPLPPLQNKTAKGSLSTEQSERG
UniProt Q6P9G4, sequence (Q6P9G4 whole entry, looked up): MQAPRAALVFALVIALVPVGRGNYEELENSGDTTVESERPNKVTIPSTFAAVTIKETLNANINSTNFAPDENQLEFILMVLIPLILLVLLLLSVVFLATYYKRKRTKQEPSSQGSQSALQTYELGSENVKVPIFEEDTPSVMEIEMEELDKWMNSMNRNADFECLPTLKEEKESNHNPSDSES
UniProt Q8TDI8, sequence (Q8TDI8 whole entry, looked up): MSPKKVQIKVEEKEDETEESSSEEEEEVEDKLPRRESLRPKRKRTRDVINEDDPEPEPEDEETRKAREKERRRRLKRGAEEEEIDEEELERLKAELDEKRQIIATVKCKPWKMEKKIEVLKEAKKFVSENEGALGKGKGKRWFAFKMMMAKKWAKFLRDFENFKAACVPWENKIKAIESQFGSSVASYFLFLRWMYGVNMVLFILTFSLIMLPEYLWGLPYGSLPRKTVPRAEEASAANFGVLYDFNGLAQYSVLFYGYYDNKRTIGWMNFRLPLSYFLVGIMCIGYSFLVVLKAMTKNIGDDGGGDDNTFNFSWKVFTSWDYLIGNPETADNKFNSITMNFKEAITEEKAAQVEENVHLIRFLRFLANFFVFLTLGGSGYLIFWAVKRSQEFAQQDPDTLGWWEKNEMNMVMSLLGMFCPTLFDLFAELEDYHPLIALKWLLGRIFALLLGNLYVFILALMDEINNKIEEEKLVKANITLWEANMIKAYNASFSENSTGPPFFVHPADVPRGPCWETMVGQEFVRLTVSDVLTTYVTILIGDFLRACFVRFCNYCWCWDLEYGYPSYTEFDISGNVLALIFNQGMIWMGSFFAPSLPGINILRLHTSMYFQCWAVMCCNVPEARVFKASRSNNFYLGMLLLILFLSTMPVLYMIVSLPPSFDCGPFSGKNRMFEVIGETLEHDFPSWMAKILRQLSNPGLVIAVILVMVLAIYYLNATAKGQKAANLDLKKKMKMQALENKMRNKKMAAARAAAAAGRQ
UniProt Q96LJ8, sequence (Q96LJ8 whole entry, looked up): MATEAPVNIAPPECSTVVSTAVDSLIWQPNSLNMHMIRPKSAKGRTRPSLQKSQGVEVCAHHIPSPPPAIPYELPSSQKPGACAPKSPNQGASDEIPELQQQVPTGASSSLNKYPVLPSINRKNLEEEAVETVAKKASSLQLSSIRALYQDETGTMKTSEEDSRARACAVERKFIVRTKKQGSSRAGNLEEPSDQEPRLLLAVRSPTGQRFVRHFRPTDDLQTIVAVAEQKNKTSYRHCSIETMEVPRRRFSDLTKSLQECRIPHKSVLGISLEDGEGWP
UniProt P55851, sequence (P55851 whole entry, looked up): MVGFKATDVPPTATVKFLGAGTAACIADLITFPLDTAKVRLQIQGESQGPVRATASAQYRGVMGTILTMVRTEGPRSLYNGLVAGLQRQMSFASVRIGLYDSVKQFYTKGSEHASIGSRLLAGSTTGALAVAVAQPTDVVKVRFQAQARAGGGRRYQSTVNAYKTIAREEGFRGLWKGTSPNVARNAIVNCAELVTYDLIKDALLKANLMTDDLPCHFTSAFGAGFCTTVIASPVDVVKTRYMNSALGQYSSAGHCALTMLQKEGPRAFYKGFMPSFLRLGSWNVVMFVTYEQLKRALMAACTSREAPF
UniProt Q9BRN9, sequence (Q9BRN9 whole entry, looked up): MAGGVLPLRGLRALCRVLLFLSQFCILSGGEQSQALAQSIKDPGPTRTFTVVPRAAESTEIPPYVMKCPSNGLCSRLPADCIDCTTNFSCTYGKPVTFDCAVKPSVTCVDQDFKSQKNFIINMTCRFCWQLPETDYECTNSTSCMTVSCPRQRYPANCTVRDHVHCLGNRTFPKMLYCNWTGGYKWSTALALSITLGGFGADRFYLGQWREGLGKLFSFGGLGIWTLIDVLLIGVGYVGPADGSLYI
UniProt Q8TD43, sequence (Q8TD43 whole entry, looked up): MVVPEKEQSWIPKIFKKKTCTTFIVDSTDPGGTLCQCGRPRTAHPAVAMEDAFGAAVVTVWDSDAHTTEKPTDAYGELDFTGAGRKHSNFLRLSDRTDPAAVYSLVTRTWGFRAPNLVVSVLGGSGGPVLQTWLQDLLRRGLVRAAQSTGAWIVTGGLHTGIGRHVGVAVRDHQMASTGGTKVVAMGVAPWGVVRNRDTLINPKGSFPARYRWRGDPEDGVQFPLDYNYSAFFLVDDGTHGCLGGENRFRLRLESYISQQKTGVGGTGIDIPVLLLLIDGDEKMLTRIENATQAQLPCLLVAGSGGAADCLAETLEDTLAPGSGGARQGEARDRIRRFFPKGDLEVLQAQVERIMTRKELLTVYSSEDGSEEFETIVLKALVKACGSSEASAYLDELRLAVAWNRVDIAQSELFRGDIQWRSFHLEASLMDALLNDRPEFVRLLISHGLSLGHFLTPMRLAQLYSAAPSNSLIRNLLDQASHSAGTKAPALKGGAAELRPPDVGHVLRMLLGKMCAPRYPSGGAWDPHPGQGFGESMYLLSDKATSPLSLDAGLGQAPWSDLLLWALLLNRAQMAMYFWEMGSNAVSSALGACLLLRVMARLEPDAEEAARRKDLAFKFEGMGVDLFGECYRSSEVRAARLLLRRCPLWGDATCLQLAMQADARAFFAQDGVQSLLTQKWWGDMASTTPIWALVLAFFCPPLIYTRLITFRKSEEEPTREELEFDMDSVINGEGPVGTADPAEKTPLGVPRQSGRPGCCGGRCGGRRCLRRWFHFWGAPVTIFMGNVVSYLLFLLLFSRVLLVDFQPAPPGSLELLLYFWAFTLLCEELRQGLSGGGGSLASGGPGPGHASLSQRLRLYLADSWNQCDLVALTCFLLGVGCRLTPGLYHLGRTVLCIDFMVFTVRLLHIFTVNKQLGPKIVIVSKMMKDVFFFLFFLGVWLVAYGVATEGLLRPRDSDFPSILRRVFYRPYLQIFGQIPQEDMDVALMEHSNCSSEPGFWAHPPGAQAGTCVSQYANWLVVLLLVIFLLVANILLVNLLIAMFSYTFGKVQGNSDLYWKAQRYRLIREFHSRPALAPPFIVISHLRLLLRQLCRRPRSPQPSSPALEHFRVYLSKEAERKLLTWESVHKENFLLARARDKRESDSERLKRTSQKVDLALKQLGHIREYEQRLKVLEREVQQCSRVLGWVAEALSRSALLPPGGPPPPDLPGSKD
UniProt Q9NRX6, sequence (Q9NRX6 whole entry, looked up): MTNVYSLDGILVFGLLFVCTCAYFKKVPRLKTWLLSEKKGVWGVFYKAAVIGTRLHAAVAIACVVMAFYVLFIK

Row | Target | log2 fold change [1] | log2 fold change [2] | log2 fold change [3] | log2 fold change [4] | log2 fold change [5] | log2 fold change [6] | log2 fold change [7] | log2 fold change [8] | log2 fold change [9] | log2 fold change [10] | log2 fold change [11] | log2 fold change [12] | log2 fold change [13] | log2 fold change [14] | log2 fold change [15]
1 | TTLL12 (UniProt V9GY16) | -0.436 | -0.021 | 0.039 | 0.115 | 0.076 | -0.298 | 0.035 | 0.103 | – | – | – | – | – | – | –
2 | UBAP2, A0A0D9SFI5 | 0.151 | 0.111 | – | – | – | – | -0.094 | – | – | – | – | – | – | – | –
3 | TGFBR1 isoform 2 (UniProt P36897) | – | – | -0.117 | – | 0 | 0.076 | – | -0.004 | -0.03 | – | – | – | – | – | –
4 | TCF3 isoform 2 (UniProt P15923) | -0.05 | -0.005 | -0.068 | – | -0.196 | -0.056 | 0.043 | – | – | – | – | – | – | – | –
5 | TUBB6 (UniProt K7ES63) | -0.267 | 0.049 | -0.008 | -0.062 | -0.414 | 0.013 | -0.164 | -0.11 | – | -0.051 | 0.112 | -0.155 | 0.08 | 0.08 | –
6 | TRPM4 (UniProt Q8TD43) | -0.01 | 0.111 | 0.089 | – | 0.161 | -0.091 | -0.078 | – | -0.099 | – | – | – | – | – | -0.02
7 | UBAP2 (UniProt Q5JV08) | – | – | – | – | – | – | – | – | – | -0.211 | 0.172 | 0.104 | 0.133 | – | –
8 | TENM4 (UniProt Q6N022) | -0.13 | 0.033 | – | – | – | – | 0.143 | – | – | – | – | – | – | -0.081 | –
9 | TCF3 (UniProt X6REB3) | – | – | – | -0.257 | – | – | – | – | – | – | – | – | – | – | –
10 | UCP2 (UniProt P55851) | -0.022 | 0.059 | – | -0.12 | – | – | 0.035 | – | – | 0.144 | -0.186 | -0.137 | 0.142 | – | –
11 | TLE3 (UniProt H0YL70) | – | – | – | – | – | – | – | – | 0.05 | – | – | – | – | – | 0.077
12 | UCHL5 (UniProt Q5LJA9) | -0.186 | -0.024 | 0.006 | -0.017 | -0.361 (active) | 0.004 | -0.086 | -0.011 | -0.075 | – | – | – | – | 0.009 | -0.214
13 | TNIK isoform 5 (UniProt Q9UKE5) | -0.218 | 0.539 (active) | – | – | – | – | -0.134 | – | 0.019 | – | – | – | – | 0.019 | 0.187
14 | UBXN10 (UniProt Q96LJ8) | -0.028 | 0.035 | 0.014 | -0.018 | -0.321 (active) | -0.005 | -0.002 | 0 | 0.008 | – | – | – | – | 0.078 | -0.007
15 | TCF20 (UniProt Q9UGU0) | 0.193 | -0.006 | 0.068 | – | -0.067 | 0.054 | -0.056 | – | -0.057 | – | – | – | – | 0.11 | 0.001
16 | TMEM154 (UniProt Q6P9G4) | 0.103 | -0.101 | – | – | – | – | 0.008 | -0.056 | 0.07 | – | – | – | – | – | 0.058
17 | TBC1D20 isoform 3 (UniProt Q96BZ9) | -0.021 | 0.067 | -0.006 | -0.118 | 0.088 | -0.013 | 0.058 | 0.02 | -0.053 | – | – | – | – | -0.072 | 0.027
18 | TNIK (UniProt C9J338) | -0.292 | -0.043 | -0.068 | 0.195 | 0.103 | -0.023 | 0.006 | -0.049 | -0.043 | – | – | – | – | 0.015 | -0.055
19 | TFPT (UniProt P0C1Z6) | – | – | -0.002 | – | 0.289 | -0.18 | – | – | 0.006 | – | – | – | – | 0.023 | 0.009
20 | TFPI (UniProt P10646) | -0.088 | -0.067 | 0.02 | 0.067 | 0.106 | 0.01 | -0.063 | -0.057 | – | -0.076 | 0.04 | -0.035 | -0.025 | 0.035 | –
21 | TUBB4A (UniProt M0QYM7) | -0.116 | 0.107 | 0.126 | 0.128 | -0.431 | 0.01 | -0.062 | 0.032 | – | -0.029 | -0.009 | 0.039 | 0.013 | -0.048 | –
22 | UBR4 isoform 4 (UniProt Q5T4S7) | – | – | 0.049 | -0.145 | -0.792 (active) | -0.004 | – | 0.205 | -0.158 | – | – | – | – | -0.078 | -0.083
23 | TRIM3 (UniProt O75382) | – | – | 0.146 | -0.304 | -0.055 | -0.179 | – | -0.056 | – | – | – | – | – | 0.623 | –
24 | TM2D3 (UniProt Q9BRN9) | – | – | -0.09 | – | 0.096 | 0.339 | – | -0.184 | – | – | – | – | – | – | –
25 | UBAP2L isoform 1 (UniProt Q14157) | 0.613 | 0.081 | – | – | – | – | 0.088 | – | – | -0.03 | -0.081 | 0.09 | -0.067 | – | –
26 | TMPO isoform 2 (UniProt P42167) | – | – | – | -0.066 | – | – | – | 0.032 | -0.072 | – | – | – | – | – | -0.042
27 | TMEM167B (UniProt Q9NRX6) | -0.016 | 0.027 | -0.019 | 0.019 | 0 | 0.009 | -0.033 | 0.031 | – | 0.006 | 0.031 | 0.014 | -0.013 | 0.005 | –
28 | TFAP4 (UniProt Q01664) | 0.006 | -0.036 | -0.001 | 0.005 | 0.051 | -0.196 | 0.01 | -0.086 | – | 0.18 | 0.155 | 0 | -0.066 | -0.218 | –
29 | TMC1 (UniProt Q8TDI8) | -0.552 (active) | -0.058 | 0 | 0.015 | -0.121 | 0.02 | -0.337 | 0.012 | – | -0.073 | -0.049 | -0.28 | 0.015 | -0.006 | –
30 | TMEM132A isoform 2 (UniProt Q24JP5) | -0.022 | 0.087 | -0.014 | – | -0.156 | 0.351 | 0.227 | -0.089 | – | – | – | – | – | 0.724 | –
